# Inconclusive results are not listed. A number with no mark means an inactive call. Active and inactive are the calls of the source. Calls follow the shape of the dose curve; as a rule, active = well fitted inhibition curve with a large enough effect; inconclusive = small, poorly fitted or top-dose-only effect; inactive = no such curve, though single readings can be large or run the other way.
# Biological target: Rap guanine nucleotide exchange factor 4 (Homo sapiens) (UniProt Q8WZA2)
# Assay: Confirmatory qHTS for antagonist of cAMP-regulated guanine nucleotide exchange factor 4 (EPAC2) (AID 1645885); also: nearly all actives have a fitted effect of over 25% in size
# Conditions: EPAC2 Rap1B-BODIPY-GDP exchange fluorescence, biochemical; series mostly up to 12.7 µM; activity change, negative = inhibition: at the top concentration
# % is scaled to controls: 0 for no effect and ±100 for the full control effect; potency is read from the fitted curve at half-maximal effect.
# Rap guanine nucleotide exchange factor 4 (Homo sapiens), sequence (Q8WZA2 whole entry, looked up): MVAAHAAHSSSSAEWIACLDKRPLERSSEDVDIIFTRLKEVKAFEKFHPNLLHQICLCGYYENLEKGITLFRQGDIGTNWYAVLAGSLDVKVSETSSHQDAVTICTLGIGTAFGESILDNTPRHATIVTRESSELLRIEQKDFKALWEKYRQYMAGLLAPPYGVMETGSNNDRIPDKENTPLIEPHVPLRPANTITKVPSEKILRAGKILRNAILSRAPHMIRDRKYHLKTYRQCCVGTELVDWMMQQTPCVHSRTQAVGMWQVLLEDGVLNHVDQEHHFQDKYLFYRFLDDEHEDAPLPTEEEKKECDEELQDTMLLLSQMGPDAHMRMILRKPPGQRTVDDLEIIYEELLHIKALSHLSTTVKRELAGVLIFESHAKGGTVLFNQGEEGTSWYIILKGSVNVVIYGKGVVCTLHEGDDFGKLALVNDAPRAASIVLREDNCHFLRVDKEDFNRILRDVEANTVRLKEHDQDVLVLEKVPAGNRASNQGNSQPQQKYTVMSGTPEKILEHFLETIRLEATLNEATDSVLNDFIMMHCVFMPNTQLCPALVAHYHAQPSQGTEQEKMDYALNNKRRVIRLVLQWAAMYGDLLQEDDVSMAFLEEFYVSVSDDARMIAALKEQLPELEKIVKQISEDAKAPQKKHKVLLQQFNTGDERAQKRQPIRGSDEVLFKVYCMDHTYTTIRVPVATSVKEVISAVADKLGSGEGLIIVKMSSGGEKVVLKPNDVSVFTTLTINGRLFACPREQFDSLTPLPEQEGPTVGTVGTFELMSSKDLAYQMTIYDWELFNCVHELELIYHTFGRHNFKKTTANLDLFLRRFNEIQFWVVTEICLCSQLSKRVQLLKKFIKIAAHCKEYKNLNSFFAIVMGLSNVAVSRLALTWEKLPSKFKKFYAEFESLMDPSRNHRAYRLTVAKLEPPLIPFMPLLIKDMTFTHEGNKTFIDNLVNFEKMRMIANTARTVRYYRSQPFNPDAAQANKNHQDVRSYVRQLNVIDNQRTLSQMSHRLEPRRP
SMILES,Potency,"activity change, negative = inhibition",outcome
COc1ccc(/C(O)=C/c2nc3ccccc3n(-c3ccccc3)c2=O)cc1,75.7 µM (active),–,–
COc1ccccc1C(=O)NNC(=O)CCCN1C(=O)/C(=C/c2cccs2)SC1=S,–,2.21%,–
CNC(=O)N(C1=NCC(C)(C)S1)c1ccc(F)c(Cl)c1,–,54.7% [at 114 µM],–
Nc1ccccc1Oc1ccc2ccccc2c1,–,–,inactive
COc1ccc(OC)c(NC(=S)N2c3ccccc3CC2C)c1 (stereo not drawn),–,-2.21%,–
O=C(COc1cccc(OC(F)F)c1)Nc1ccc(SC(F)F)cc1,–,-24.8%,–
Cc1ccc(S(=O)(=O)C2(C(=O)Nc3ccc(Br)cc3)CC2)cc1,–,-22.3%,–
Oc1c(C(c2ccccc2)N2CCN(c3ccccc3)CC2)sc2nc(-c3ccco3)nn12 (stereo not drawn),–,-4.42%,–
COc1ccc(Cl)cc1NC(=O)CN(C)C(C)C(=O)NC(=O)NC1CCCCC1 (stereo not drawn),–,28.4% [at 114 µM],–
CCOC(=O)/C(C#N)=C/c1ccc(N2CCN(Cc3ccccc3)CC2)cc1,–,-1.29%,–
CN1CCS/C1=C\C=C1/SC(=S)N(CC(=O)O)C1=O,–,-9.84% [at 114 µM],–
CC(/C=C/c1ccc(N(C)C)cc1)=N\N=C1\NC(=O)CC(C(=O)Nc2ccccc2)S1 (stereo not drawn),–,-1.44%,–
Cc1ccc2cccc(OC(=O)c3c(F)cccc3Cl)c2n1,–,-1.9% [at 114 µM],–
CCN(CC)c1ccc2cc(C(N)=O)c(=N)oc2c1,–,2.22%,–
O=C(N/N=C/c1cc(Cl)cc([N+](=O)[O-])c1O)NC12CC3CC(CC(C3)C1)C2,–,73.7% [at 114 µM],–
COC(=O)CC(NC(=S)NC(=O)c1ccccc1)c1ccc(Br)cc1 (stereo not drawn),–,–,inactive
CN(C)c1ccc(C2C=C(c3ccc(Cl)cc3OC(F)F)Nc3ncnn32)cc1 (stereo not drawn),–,-5.08%,–
Cc1ccc(NC(=O)c2sc3nc(-c4cc5ccccc5oc4=O)[nH]c(=O)c3c2C)c(C)c1,–,9.41%,–

# — PubChem BioAssay (NCATS)
